Test results as given in PubChem BioAssay AID1476 (National Center for Advancing Translational Sciences (NCATS), 2009).
The campaign covered roughly 200,000 compounds. About 4,500 (2.2%) were called active. Roughly 12% stayed inconclusive and do not appear here. The full list was thinned out, with actives kept by preference. A number with no mark means an inactive call. Calls follow the shape of the dose curve; as a rule, active = well fitted inhibition curve with a large enough effect; inconclusive = small, poorly fitted or top-dose-only effect, or effect the other way; inactive = flat fitted curve, though single readings scatter.
Also: nearly all actives have a fitted effect of over 40% in size.
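For max response, negative = inhibition in this document: plate controls were enzyme without inhibitor for no effect and buffer without enzyme for full effect.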
Potency is read from the fitted curve at half-maximal effect.

What follows are molecules tested against Cruzipain (Trypanosoma cruzi) (UniProt P25779) (assay: qHTS Assay for Promiscuous and Specific Inhibitors of Cruzain (without detergent)). Details: purified cruzain, Z-FR-AMC fluorescence, no detergent.
Chain of Cruzipain (Trypanosoma cruzi) (P25779 123-467 limits assumed): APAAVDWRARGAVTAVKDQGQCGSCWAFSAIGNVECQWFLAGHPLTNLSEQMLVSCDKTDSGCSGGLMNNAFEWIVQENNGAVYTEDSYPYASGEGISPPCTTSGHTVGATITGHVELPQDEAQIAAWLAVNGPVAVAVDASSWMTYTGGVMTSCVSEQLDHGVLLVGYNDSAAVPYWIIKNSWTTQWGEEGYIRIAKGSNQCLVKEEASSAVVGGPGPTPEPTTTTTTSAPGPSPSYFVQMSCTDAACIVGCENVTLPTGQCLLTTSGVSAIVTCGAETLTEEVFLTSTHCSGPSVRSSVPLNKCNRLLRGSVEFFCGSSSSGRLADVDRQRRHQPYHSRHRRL
Procedure, shortened: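 Purified cruzain at 1.5 nM, pre-incubated 15 min with compound at room temperature in 100 mM sodium acetate pH 5.5, 5 mM DTT, 0.00005% Triton X-100. Reaction started with 2 uM Z-FR-AMC; AMC fluorescence increase over 60 s gives rate.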
For `COCCNC(=O)CCCN1C(=O)c2ccccc2Sc2ncccc21`, the max response, negative = inhibition was 15.3%.
Work on `CC(=O)N1CCCc2cc(S(=O)(=O)N3CCC(C(=O)NC4CCCCC4)CC3)ccc21` yielded a max response, negative = inhibition of 8.72%.
Work on `CCN(C(=O)CSc1nnc(C)n2c1cc1occc12)c1ccccc1` yielded a max response, negative = inhibition of -4.51%.
Work on `CC(C(=O)Nc1ccc(Cl)cc1Cl)N1CC=C(c2ccccc2)CC1` (centres undefined) yielded a max response, negative = inhibition of 3.73%.
`Cc1ccc(-n2c(SCC(=O)Nc3ncc(Cl)cc3Cl)nc3ccccc32)cc1` was tested, and the Potency was 20 µM (active).
With `Cc1ccc(-n2c(C)cc(/C=N/Nc3ccc([N+](=O)[O-])cn3)c2C)c(C)c1` the Potency was 3.98 µM (active).
For `Nc1ncc(S(=O)(=O)Nc2ccc(OC(F)(F)F)cc2)cn1`, the max response, negative = inhibition was -3.7%.
With `CC1Cc2ccccc2N1C(=O)c1cc2sccc2n1Cc1ccccc1` (centres undefined) the Potency was 25.1 µM (active).
In the case of `CCn1cc(CCC(=O)NCc2ccc(F)cc2)c2ccccc21`, the max response, negative = inhibition was -13.6%.
`COc1ccc(OC(C)C(=O)NCCc2nc3ccccc3[nH]2)cc1` (centres undefined) showed a max response, negative = inhibition of -6.55%.
Work on `Cc1ccccc1C(=O)NNC(=O)CN1C(=O)c2ccccc2C1=O` yielded a max response, negative = inhibition of -8.81%.
For `COC(=O)COc1ccc2oc(=O)cc(C)c2c1`, the max response, negative = inhibition was -6.25%.
`O=C(NCc1ccccn1)c1cc(-c2ccccc2Cl)on1` showed a max response, negative = inhibition of -2.8%.
`O=C(NC(=S)Nc1ccc(NC(=O)c2cccs2)cc1)c1ccc([N+](=O)[O-])cc1` was tested, and the Potency was 12.6 µM (active).
`CC(=O)Nc1ccc(S(=O)(=O)N2CCN(c3ccccc3)CC2)cc1` gave a max response, negative = inhibition of 4.93%.
With `COc1ccc(C2CC(c3cccs3)=Nc3ccccc3S2)cc1OC` (centres undefined) the max response, negative = inhibition was 13.4%.
For `Clc1cccc(N=C2NN=C(c3ccc4c(c3)OCCO4)CS2)c1`, the Potency was 10 µM (active).
`COCCn1c(=O)c(-c2cccs2)nc2cncnc21` gave a max response, negative = inhibition of 2.13%.
In the case of `O=C(Cn1c(=O)n(Cc2ccccc2)c(=O)c2sc3ccccc3c21)Nc1ccccc1F`, the max response, negative = inhibition was 9.77%.
In the case of `O=C(CCCN1C(=O)/C(=C/c2ccco2)SC1=S)Nc1ccccc1`, the max response, negative = inhibition was -9.58%.
`Cc1ccc(-c2ccc(CCC(=O)O)n2-c2ccc(C(N)=O)cc2)cc1` showed a max response, negative = inhibition of -3.67%.
With `O=C(Nc1cc(Cl)cc(Cl)c1)c1ccc2c(c1)N(Cc1cccc(Cl)c1)C(=O)c1ccccc1S2=O` (centres undefined) the max response, negative = inhibition was -5.94%.
For `COc1ccc(OC)c(-c2csc(-c3c(N)c(C(=O)c4ccccc4)n4ccccc34)n2)c1`, the max response, negative = inhibition was -9.44%.
`COc1ccc(OCC(=O)OCC(=O)Nc2ccc(S(=O)(=O)N3CCCCC3)cc2)cc1` was tested, and the max response, negative = inhibition was 6.2%.
